Each structure is given as a SMILES string. The whole screen tested about 69,000 compounds, of which about 8,600 (12%) showed an effect of 50% or more. The sample as a whole holds a higher share of strong results than the screen did.

This assay relates to Plasmodium berghei. Kind of assay: Screen against P. berghei liver stage (PbLuc), transformed with Luciferase, at 10uM. It counts as functional, HepG2. Particulars: tested at 10 uM.
Consider `Cc1cncnc1C1CCN(C(=O)CN(C)C)CC1`, for which the INHIBITION turned out to be -15.1%.
The value for `Cc1ccccc1CN1C[C@@H]2COC[C@]2(CNC(=O)C2CCC2)C1` was 43%.
The result for `CSc1nsc(SCC(=O)c2cc3c(cc2Cl)NC(=O)C3)n1` reads 18.4%.
`Cc1cccnc1NC(=O)NC(CCO)C(C)(C)C` (stereo not drawn): the INHIBITION is recorded as 28.3%.
With `COc1cc(Cl)ccc1CNC(=O)N1CCC(n2cncn2)CC1`, the INHIBITION is listed as 0.411%.
For `Cc1ccc(OCCSCCn2nc3ccccn3c2=O)cc1`, the INHIBITION is 22%.
As for `Cc1nc(-c2ccncc2)ncc1C(C)NC(=O)CN1CCCCC1` (stereo not drawn), the INHIBITION is 35.8%.
The result for `CC(=O)N1CCCc2sc(C(=O)Nc3ccc(C)nc3)nc21` reads 34.6%.
Take `Cc1cc(C)cc(NC(=O)Nc2c(O)c3ccccc3oc2=O)c1`: the INHIBITION was determined as 59.8%.
Turning to `CN1CCC(CNC(=O)c2ccc3cccc(Cl)c3n2)C1` (stereo not drawn), the INHIBITION is recorded as 9.4%.
As for `CNC(=O)c1sccc1S(=O)(=O)NC`, the INHIBITION turned out to be 46.6%.
Take `CCn1ccnc1CNc1nccc(-c2cn(C)nc2C)n1`: the INHIBITION is -67.9%.
The result for `CC(c1cccc(-c2nccn2CCc2cn[nH]c2)c1)N(C)C` (stereo not drawn) reads 85.9%.
On to `CN1CC2(CCN(C(=O)Cn3ncc4ccccc4c3=O)CC2)OC1=O`, for which the INHIBITION is reported as 36.3%.
The value for `Cc1cc(CNC(=O)N2CCN(c3nc(C)c(C)s3)CC2)no1` was 42.6%.
Regarding `CNc1nc(C)c(C(=O)NCC(C)(C)N2CCCCC2)s1`, the INHIBITION was -34.6%.
For the compound `COc1ccccc1NC(=O)CC(C)NCc1scnc1C` (stereo not drawn), the INHIBITION is recorded as 25.6%.
The value for `CC(C)NC(=O)Nc1ccc(CNCc2cccc(OC(F)F)c2)cc1` was 38.6%; that for `CS(=O)(=O)N1C[C@H](NC(=O)c2ccno2)[C@@H]2OCCC[C@@H]21` was 38.5%.
As for `O=C(O)c1c(-c2cccnc2)ncc2c1CCN(Cc1cccnc1)C2`, the INHIBITION is 6.66%.
The value for `CC(C)CNC(=O)[C@H]1C[C@H]2CN(C(=O)NCC3CCCCC3)C[C@@H]1O2` was -41.9%.
Turning to `O=C(COCc1ccccc1Cl)N1CCN(c2ccc(Br)cn2)CC1`, the INHIBITION worked out at 60.3%.
The value for `CC(C)Oc1ccc(C(=O)NCc2ccnc(N3CCCC3)c2)cn1` was 79.9%.
The result for `COCCOCC1(CNC(=O)c2ccc(OC)cc2)C[C@@H](O)[C@@H](O)C1` (stereo partly drawn) reads 50.6%; that for `CC(C#N)CN(C)C(=O)CCNC(=O)C(C)(C)C` (stereo not drawn), -6.91%; that for `Cn1nnnc1SC1CCN(c2ccccc2Cl)C1=O` (stereo not drawn), 23.9%.
Consider `CC(C)c1ccc(-c2nonc2N)cc1`, for which the INHIBITION turned out to be -15.2%.
`Cc1ccc2c(c1)N(C(=O)C1CCCOC1)CCC2` (stereo not drawn): the INHIBITION was determined as -27%.
The result for `CCC(=O)c1ccc(OCC(=O)NCC2CC(CC)=NO2)cc1` (stereo not drawn) reads 52.6%; that for `Cc1ccc(O[C@@H]2C[C@H]3CN(C(=O)c4cccnc4)CCN3C2)cc1`, -2.25%.
The value for `Cn1cnc(S(=O)(=O)N2C[C@H](OCC3CC3)[C@H]3OCCC[C@H]32)c1` was 40.8%.
The result for `c1cncc(OCc2noc3c2CN(Cc2ccsc2)CC3)c1` reads 56.1%; that for `Cc1cc(NCc2cccc(C#N)c2)ccc1Br`, 44.3%.
Turning to `CN1CC(=O)N(c2ccccc2)CC12CCN(S(C)(=O)=O)C2` (stereo not drawn), the INHIBITION came out at 42.7%.
As to `O=C(CCc1nnc(-c2ccccc2)o1)N1CCCC1c1ccccn1` (stereo not drawn), the INHIBITION is on record as 17.8%.
In the case of `COc1cccc(CN2CCC3(CC2)CCN(C(=O)[C@@H]2CCCO2)C3)c1`, the INHIBITION is recorded as -47.9%.
The value for `CCOC(=O)NC1CCCN(c2cncc(Br)c2)C1` (stereo not drawn) was 35.9%.
The value for `CC(C)S(=O)(=O)N1CCC(c2cc3n(n2)[C@@H](C(F)(F)F)C[C@@H](C)N3)CC1` was 48.4%; that for `CNC(=O)[C@H]1C[C@H]2CN(C(=O)NCCc3ccccc3)C[C@@H]1O2` was 19.5%; that for `CNc1ncc(CN2CCC(c3nnsc3S(C)(=O)=O)CC2)cn1` was 21.9%.
Turning to `CCn1ncc2c1C(COC)N(C(=O)CCc1ccccc1)CC2` (stereo not drawn), the INHIBITION turned out to be 43%.
The result for `O=C(O)CCc1cc2n(n1)CCN(Cc1cnc(N3CCCC3)nc1)C2` reads 7.43%.
The value for `NC(=O)CN1CCN(C(=O)c2cc(Cl)cc3cccnc23)CC1` was 13.4%; that for `CN([C@@H]1CC[C@@H](N2CCOCC2)[C@@H]1O)S(=O)(=O)c1ccccc1` was 3%; that for `O=S(=O)(CCCN1CCCCC1Cn1cncn1)c1ccccc1` (stereo not drawn) was -29.8%.
The result for `CS(=O)(=O)NC[C@@H]1OC[C@H]2CN(Cc3ccsc3)CC[C@H]21` reads -4.32%.
On to `COCCCN(Cc1cnc(-c2ccccn2)nc1)C1CCN(C)CC1`, for which the INHIBITION is 23.9%.
In the case of `CCc1c(C(=O)N2CCN(CC(N)=O)CC2)cnn1C(C)(C)C`, the INHIBITION is listed as 53.8%.
For the compound `Cc1ccc(CN2CCN(Cc3cc(C)n[nH]3)CC2CCO)cc1` (stereo not drawn), the INHIBITION is given as -0.529%.
The result for `CN1CCN(Cc2cccnc2)C2(CCN(Cc3ccccn3)C2)C1=O` (stereo not drawn) reads -16%; that for `COCCNc1ccc(CNCc2cnc3nc(C)cc(C)n23)cc1`, -45.7%.
In the case of `NC(=O)c1ccccc1-n1cc(-c2cccc(C(=O)O)c2)cn1`, the INHIBITION was found to be 71.5%.
Turning to `Cc1cc(C)n(CC2CN(c3ncnc4[nH]ccc34)CCO2)n1` (stereo not drawn), the INHIBITION worked out at -21.7%.

Values taken from ChEMBL document CHEMBL4513216, “Probing the Open Global Health Chemical Diversity Library for Multistage-Active Starting Points for Next-Generation Antimalarials” (ACS Infect Dis, 2020).
